Experimental data taken from ChEMBL document CHEMBL3988442, “University of Dundee, Small-Polar-MMV Screening Library” (2021).
The campaign covered roughly 48,000 compounds. About 13,000 (27%) showed an effect of 50% or more. This is one part of the list.

Tested on: Wolbachia pipientis
Assay: Anti-Wolbachia Cell-Based Screen
Type: functional
Design: scale not given: in the data most compounds retested in dose-response had high values
Settings: 5 µM

Going from `O=C(NCCN1CCCC1)c1nc2c(o1)CN(C(=O)c1cccnc1)C2.O=C(O)C(F)(F)F.O=C(O)C(F)(F)F` to `O=C(NCCNc1cc(N2CCCC2)ncn1)c1cnccn1`, the “Percent Effect” value rises from -5.766% to 10.51%.

Compared with `COCCN1CCc2ncc(CN(C)C)n2CC1`, `Cc1nn(C)cc1-c1ccnc(N2CCCN(CC(C)C)CC2)n1` is higher in “Percent Effect” value: -10.98% for the first, 87.41% for the second.

First: CC1CN(S(=O)(=O)c2ccc(F)cc2F)c2cccnc2O1 (configuration not stated)
Second: CN(C)C1Cc2ccccc2N(S(=O)(=O)c2ccc(C#N)cc2)C1 (configuration not stated)
The “Percent Effect” value of the first is higher: -5.201% for the first, -15.49% for the second.

First: NC(=O)NC(=O)CCN1C(=O)CC(Cc2ccc(F)cc2)C1=O (configuration not stated)
Second: COCCn1cc(C(=O)N2CCCC2c2ccc(F)cc2)ccc1=O (configuration not stated)
The “Percent Effect” value of the first is higher: 2.732% for the first, -7.034% for the second.

First: COc1cccc(C(=O)N2CCOCC2CN(C)C)c1OC.O=CO (configuration not stated)
Second: CC(CNC(=O)c1ccccc1Oc1cccnc1)N(C)C (configuration not stated)
The “Percent Effect” value of the first is higher: 3.966% for the first, 3.869% for the second.

Going from `Cc1cc(C(=O)N[C@H]2CN(CCC(N)=O)C[C@@H]2C2CC2)sc1C` to `CN(C)C(=O)c1cc(NC(=O)N2CCCC(C(F)(F)F)C2)ccn1` (configuration not stated), the “Percent Effect” value falls from 6.856% to -9.482%.

First: O=C(Nc1cccc2c1CCCC2)c1cccnc1N1CCCNCC1
Second: CC1CN(c2ncccc2C(=O)Nc2cccc3c2CCCC3)CCN1 (configuration not stated)
The “Percent Effect” value of the first is higher: 136.8% for the first, 121.2% for the second.

Compared with `CC1CN(c2ncccc2C(=O)N[C@@H]2CCCc3ccccc32)CCN1` (some centres not stated), `O=C(CS(=O)(=O)c1ncccc1Cl)NC1CCCc2ccccc21` (configuration not stated) is lower in “Percent Effect” value: 127.7% for the first, 0.01745% for the second.

Going from `Cc1cccc(C(=O)Nc2cccc3c2CCCC3)n1` to `O=C(Nc1cccc2c1CCCC2)c1cccc(CN2CC[C@H](O)C2)c1`, the “Percent Effect” value falls from -12.03% to -13.79%.

Going from `O=C(Nc1cccc2c1CCCC2)C1CCCN1c1nccs1` (configuration not stated) to `Cc1c(CNC(=O)C2CCCCCN2C)oc2ccccc12` (configuration not stated), the “Percent Effect” value falls from 15.72% to 0.5854%.

Compared with `NC(=O)c1cccnc1N1CCN(c2ncnc3c2CCNC3)CC1`, `CC(=O)N1CCCN(c2nccc(-c3cn(C)nc3C)n2)CC1` is higher in “Percent Effect” value: -13.85% for the first, -3.527% for the second.

First: O=C(CS(=O)(=O)c1ccccn1)NC1CCCc2ccccc21 (configuration not stated)
Second: OCC1CCCN1c1cc(NCCNc2ccccn2)ncn1 (configuration not stated)
The “Percent Effect” value of the first is higher: 25.59% for the first, 1.6% for the second.

Going from `Cc1cc(N2CCN(C(=O)c3cc(Cl)c[nH]3)CC2)nc(N)n1` to `Cc1cc(C)n(CCN2CCN(C(=O)c3cc4ccccc4o3)CC2)n1`, the “Percent Effect” value rises from 3.543% to 9.033%.

Going from `CC(=O)CCCC(=O)N(Cc1ccsc1)CC(C)C` to `CCN(CC)C(=O)NC(C)c1ccc(Oc2cccnc2)c(F)c1` (configuration not stated), the “Percent Effect” value rises from -0.6388% to 111%.

Going from `CC(NC(=O)N(C)C1CC1)c1ccc(Oc2cccnc2)c(F)c1` (configuration not stated) to `CC(NC(=O)CN(C)C(C)C)c1ccc(Oc2cccnc2)c(F)c1` (configuration not stated), the “Percent Effect” value rises from 100.6% to 102.4%.

First: CC(NC(=O)Cc1ccon1)c1ccc(OCC2CC2)c(F)c1 (configuration not stated)
Second: Cc1cc(CC(=O)NC(C)c2ccc(OCC3CC3)c(F)c2)n[nH]1 (configuration not stated)
The “Percent Effect” value of the first is higher: 0.6015% for the first, -4.858% for the second.

Compared with `CC(NC(=O)Cn1ccnc1)c1ccc(OCC2CC2)c(F)c1` (configuration not stated), `CC(NC(=O)c1ccnn1C)c1ccc(OCC2CC2)c(F)c1` (configuration not stated) is lower in “Percent Effect” value: 47.59% for the first, 28.88% for the second.

Going from `CCC(C#N)NC(=O)c1ccc(Oc2cccnc2)cc1` (configuration not stated) to `CN1CC(Oc2ccc(Cl)cc2)=NC(SCC(=O)Nc2ccccc2)=N1`, the “Percent Effect” value rises from -3.415% to 25.95%.

First: OC[C@@H](O)CN(CCC(F)(F)F)c1ncc(Cl)cn1
Second: COC(=O)NCCC(=O)NC(c1ccc(Cl)cc1)C(F)(F)F (configuration not stated)
The “Percent Effect” value of the first is higher: -0.8071% for the first, -2.05% for the second.

First: Cn1ccc2c(-c3ccc(NCCO)nn3)ccnc21
Second: OCCNc1cc(-c2ccncc2)ncn1
The “Percent Effect” value of the first is lower: 2.598% for the first, 123.3% for the second.

Going from `OCCNc1cc(-c2ccccc2)ncn1` to `OCCNc1cc(N2CCN(Cc3ccccc3)C(CCO)C2)ncn1` (configuration not stated), the “Percent Effect” value falls from 107.4% to 0.1628%.

Compared with `CNc1cc(-c2ccncc2)ncn1`, `CN(C)c1nccc(C2CN(c3cnccn3)CCO2)n1` (configuration not stated) is lower in “Percent Effect” value: 104.2% for the first, 85.29% for the second.

Going from `COc1ccc(Cc2ncc3c(n2)CN(C(=O)CCO)C3)cc1` to `CN1CCCN(Cc2nc(Cc3ccccc3)n[nH]2)CC1`, the “Percent Effect” value rises from -39.39% to 19.97%.

Going from `N#Cc1ccc(CN(CC(N)=O)C2CCCC2)c(Br)c1` to `O=C(NCc1nc(NC2CCCC2)c2cc(Cl)ccc2n1)c1cscn1`, the “Percent Effect” value rises from -1.736% to 4.35%.

Compared with `CC(C)(C)c1ncc(C(=O)NCCSc2ccccn2)c(O)n1`, `CCn1nc(-c2ccccc2F)ccc1=O` is higher in “Percent Effect” value: 2.392% for the first, 11.86% for the second.

First: Cc1nn(C)cc1-c1ccnc(N2CCSCC2)n1
Second: CC(=O)N1CCCN(c2nccc(-c3c(C)nn(C)c3C)n2)CC1
The “Percent Effect” value of the first is lower: -11.35% for the first, 41.92% for the second.

Going from `Cc1nn(-c2ccccc2)c(C)c1-c1ccnc(N2CCCNCC2)n1` to `Cc1nn(C)c(C)c1-c1ccnc(N2CCCN(CC(C)C)CC2)n1`, the “Percent Effect” value rises from 14.93% to 93.07%.

Going from `Cc1cc(C)c2c(c1)C(CC(=O)O)C(=O)N2` (configuration not stated) to `Cc1n[nH]c(C2CN(C(=O)c3ccoc3C)CCO2)n1` (configuration not stated), the “Percent Effect” value falls from 1.764% to -42.67%.

First: O=c1ccc(-c2ccccc2F)nn1CN1CCCCCC1
Second: CN1CCCN(Cn2nc(-c3ccccc3F)ccc2=O)CC1
The “Percent Effect” value of the first is lower: 147.7% for the first, 154.5% for the second.

Compared with `O=c1ccc(-c2ccccc2F)nn1CCN1CCCS1(=O)=O`, `CN1CCN(Cc2noc(-c3cc(-c4ccccc4F)n[nH]3)n2)CC1` is lower in “Percent Effect” value: -2.823% for the first, -9.744% for the second.

First: CCN1C(=O)[C@]2(CC[C@@H]3CN(S(=O)(=O)CC(C)C)C[C@@H]32)N=C1C
Second: CCc1c(C)nc(C)nc1N1C[C@@H](CN(C)C)[C@@H](CO)C1
The “Percent Effect” value of the first is lower: -19.96% for the first, -2.089% for the second.

Compared with `c1ccc(C2CN(c3ncnc4[nH]cnc34)CCO2)cc1` (configuration not stated), `CN(C)c1nccc(C2CN(c3ccccc3)CCO2)n1` (configuration not stated) is higher in “Percent Effect” value: 11.05% for the first, 99.49% for the second.

Going from `CN(C)c1nccc(N(C)C2CCOCC2)n1` to `CC(=O)N1CCOC(c2ccnc(N(C)C)n2)C1` (configuration not stated), the “Percent Effect” value rises from 2.354% to 93.18%.

In the case of `COc1ccccc1CN1C[C@@H](F)[C@@H](OCc2nc3cnccc3[nH]2)C1`, the “Percent Effect” value is reported as -3.752%.
